High-throughput results (PubChem BioAssay)
Hits are enriched below; roughly 12% of the tested compounds scored in any of these assays.
HP1b chromo inh: blocks HP1-beta chromodomain binding to methylated histone tails. AID 540317. AlphaScreen HP1-beta / biotin-H3K9me3 peptide binding. Potency, µM (top dose mostly 114 µM), for the others: at the highest dose activity change, negative = inhibition, usual class: inhibitors. 390,000 compounds, 0.56% hits. P83916; note: nearly all actives have a fitted effect of over 70% in size
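Compound inhibition of the preformed complex between 50 nM HP1-beta and 50 nM biotinylated H3K9me3 peptide was read by AlphaScreen. Buffer was PBS pH 7.4 with 0.01% Tween-20. Incubations ran 30 min at room temperature, with 10 ug/mL donor/acceptor beads.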
Sfp inh: Sfp phosphopantetheinyl transferase inhibition | Q9F4F7 | Biochemical Sfp PPTase activity, qHTS | Potency, µM, for the others: largest response in the series, negative = inhibition, hits mostly inhibitors | 310,000 compounds, 3.5% hits | AID 1490;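 note: the enzyme is Sfp with the accession as filed and its product quenches rhodamine fluorescence; 0% = enzyme reaction without inhibitor and -100% = no enzyme wells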
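Buffer: 50 mM Hepes-Na pH 7.6, 10 mM MgCl2, 0.01% Nonidet P-40, 0.01% BSA. Enzyme 15 nM, pre-exposed to compound 15 min; substrates then added and fluorescence change tracked over 30 min.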
BAZ2B block: blocks human BAZ2B. Q9UIF8. AlphaScreen BAZ2B-H3K14Ac peptide displacement. Potency, µM (titrated, usually from 114 µM), for inactives: top-dose activity change, negative = inhibition, hits mostly inhibitors. 360,000 compounds, 4.4% hits. AID 504333; note: % is set by controls: 0 for no effect and ±100 for the full control effect; nearly all actives have a fitted effect of over 60% in size
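Inhibition is scored as reduced AlphaScreen emission. The BAZ2B/b-H3(5-23)K14Ac complex (50 nM each) in PBS pH 7.4, 0.01% Tween-20 meets compound (up to 110 uM) for 30 min at RT before bead addition.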
G9a block: inhibitors of human histone lysine methyltransferase G9a. Q96KQ7. G9a H3K9 monomethylation, AlphaScreen, 2 h. Potency, µM (highest dose often 102 µM), without a hit: at the top dose activity, negative = inhibition, hits mostly inhibitors. 350,000 compounds, 8.8% hits; note: % is set by controls: 0 for no effect and ±100 for the full control effect; nearly all actives have a fitted effect of over 75% in size
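G9a (20 nM) preincubated 15 min RT with compounds, then 500 nM biotinylated H3K9 peptide and 20 uM SAM added; 2 h RT reaction. Monomethyl-H3K9 product detected by AlphaScreen with anti-H3K9me1 antibody, streptavidin donor and anti-rabbit IgG acceptor beads.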
JMJD2A Tudor inh: JMJD2A Tudor domain (human) inhibition; O75164; 390,000 compounds, 4.4% hits; AlphaScreen JMJD2A-Tudor / H3K4me3 peptide binding; Potency, µM (series often up to 114 µM), for inactives: at the top dose activity change, negative = inhibition, actives largely listed as inhibitors; AID 504339; note: % is set by controls: 0 for no effect and ±100 for the full control effect; nearly all actives have a fitted effect of over 50% in size
The depositor's hits bear a star; [ ] = dose if it differs, or a comment. Calls come from the whole dose curve; as a rule, active = well fitted curve in the direction sought with a large enough effect; inconclusive = small, poorly fitted or top-dose-only effect, or another doubt; inactive = no such curve, though single readings can be large; an effect the other way counts as inactive or inconclusive. Potency is the fitted concentration of half-maximal effect.

What do the screens show for `COc1ccc(CCNC(=O)c2ccc3c(c2)N=C(C)c2cc(C)ccc2S3)cc1OC`?
HP1b chromo inh: -4%; BAZ2B block: -31%; G9a block: -50%[59 µM]; JMJD2A Tudor inh: inconclusive

What do the screens show for `O=c1[nH]c(=S)[nH]c(O)c1/C=C1/C=c2ccccc2=N1`?
HP1b chromo inh: 45%; Sfp inh: -19%; BAZ2B block: inconclusive; JMJD2A Tudor inh: inconclusive

Results for CC(=O)Nc1c2sscc-2n(C)c1=O ?
Sfp inh: inconclusive; G9a block: -21%[12.7 µM]

How did O=P1(c2ccccc2)Nc2ccccc2N1c1ccccc1 (stereo not drawn) do in these assays?
HP1b chromo inh: inconclusive; JMJD2A Tudor inh: 50µM*

How did Cc1ccc(C)c(N)c1 do in these assays?
HP1b chromo inh: 65%; BAZ2B block: 12%; G9a block: -16%[0.501 µM]; JMJD2A Tudor inh: -9%

Results for COc1ccc2[nH]c(C)c(CCNCc3cccnc3)c2c1 ?
HP1b chromo inh: inconclusive; BAZ2B block: 20µM*; G9a block: inconclusive; JMJD2A Tudor inh: 7.1µM*

Results for C=C[C@]12CN(C)[C@H]3C1[C@@]1(C(=O)Nc4ccccc41)[C@H]1C[C@H]2[C@H]3CO1 ?
Sfp inh: 11%; G9a block: 27%[21.5 µM]

Results for Oc1ccccc1O ?
HP1b chromo inh: inconclusive; BAZ2B block: 6%; G9a block: 1.8µM*; JMJD2A Tudor inh: 40µM*

What do the screens show for `Cc1ccc(-c2nnc(Nc3ccc(OC(F)(F)Cl)cc3)c3ccccc23)cc1S(=O)(=O)NC(C)(C)CO`?
HP1b chromo inh: 27%; BAZ2B block: -21%; G9a block: inconclusive; JMJD2A Tudor inh: -12%

What do the screens show for `O=C(O)C(Cc1cnc[nH]1)NS(=O)(=O)c1ccc(Br)cc1` (stereo not drawn)?
HP1b chromo inh: 2%; Sfp inh: -24%; BAZ2B block: -7%; G9a block: 40µM*; JMJD2A Tudor inh: 10µM*

What do the screens show for `CC/C(=N\Nc1ccccc1)c1c(O)n(-c2ccccc2)c(=O)[nH]c1=O`?
HP1b chromo inh: 55%; Sfp inh: 7%; BAZ2B block: -23%; G9a block: 40µM*; JMJD2A Tudor inh: -12%

What do the screens show for `O=C1NC(=O)N(c2ccccc2)C(=O)/C1=C/c1ccoc1`?
HP1b chromo inh: 23%; Sfp inh: inconclusive; BAZ2B block: inconclusive; G9a block: 40µM*; JMJD2A Tudor inh: -14%

Results for COc1cccc(-n2c(/C=C/c3ccc(O)c(O)c3)nc3ccccc3c2=O)c1 ?
HP1b chromo inh: -17%; Sfp inh: -10%; BAZ2B block: inconclusive; G9a block: 45µM*; JMJD2A Tudor inh: inconclusive

Results for CC[C@]12CCCN3CCC4(c5ccccc5NC4C(C(=O)O)C1)C32 (stereo partly drawn) ?
Sfp inh: -14%

How did NS(=O)(=O)c1ccc(CNC(=O)COc2ccc3c4c(c(=O)oc3c2)CCCC4)cc1 do in these assays?
HP1b chromo inh: 3%; Sfp inh: -6%; BAZ2B block: -3%[57.1 µM]; G9a block: 14%; JMJD2A Tudor inh: 35µM*

What do the screens show for `COc1cc(/C=C(/C)[N+](=O)[O-])ccc1OCc1ccccc1Cl`?
HP1b chromo inh: -1%; Sfp inh: 14µM*; BAZ2B block: inconclusive; G9a block: 10µM*; JMJD2A Tudor inh: -28%

What do the screens show for `COc1ccc(NC(=O)CCc2nc(C3=CCN(Cc4cccc(Cl)c4)CC3)no2)cc1OC`?
HP1b chromo inh: -5%[57 µM]; BAZ2B block: 50µM*; G9a block: 28µM*; JMJD2A Tudor inh: 56µM*

How did C/C(=C/CCC(C)[C@H]1CC[C@@]2(C)C3=C(CC[C@]12C)[C@@]1(C)CCC(=O)C(C)(C)[C@@H]1CC3)C(=O)O (stereo partly drawn) do in these assays?
HP1b chromo inh: 10%; Sfp inh: 3%; BAZ2B block: inconclusive; G9a block: inconclusive; JMJD2A Tudor inh: 63µM*

How did CCC1OC2(C)C(O)C(/C=C/C=C/C=C/c3oc(=O)cc(OC)c3C)OC1(C)C2OC(C)=O (stereo not drawn) do in these assays?
Sfp inh: -17%

Results for COc1ccc(C(=O)Nc2ccc(Cl)cc2C(=O)c2ccccc2)c(OC)c1 ?
HP1b chromo inh: 23%; BAZ2B block: -5%; G9a block: -9%[59 µM]; JMJD2A Tudor inh: -7%

How did COc1ccc(OC)c(C2=NOC(C(=O)N3CCC4(CC3)OCCO4)C2)c1 (stereo not drawn) do in these assays?
HP1b chromo inh: -1%; Sfp inh: 1%; BAZ2B block: 7%; G9a block: -2%[12.7 µM]; JMJD2A Tudor inh: 25µM*

What do the screens show for `O=C1CCC(c2ccccc2)(C2CCN(Cc3ccccc3)CC2)C(=O)N1` (stereo not drawn)?
HP1b chromo inh: 34%; Sfp inh: 21%; BAZ2B block: 10%; G9a block: 12%[59 µM]; JMJD2A Tudor inh: -9%

What do the screens show for `Cc1cccc(-n2c(-c3ccco3)nc3ccccc3c2=O)c1C`?
HP1b chromo inh: 18%; Sfp inh: 11%; BAZ2B block: 1%; G9a block: inconclusive; JMJD2A Tudor inh: -17%

How did O=c1[nH]c(=O)n(Cl)c(=O)n1Cl do in these assays?
Sfp inh: 4%; G9a block: 18%[59 µM]

What do the screens show for `Cn1c(O)c(C(=Nc2ccc(F)cc2)c2ccccc2Cl)c(=O)n(C)c1=O`?
HP1b chromo inh: 5%; Sfp inh: -1%; BAZ2B block: -38%; JMJD2A Tudor inh: -22%

How did COc1ccc2c(c1)CCc1c(C(=O)Nc3c(C)nn(Cc4ccccc4C)c3C)noc1-2 do in these assays?
HP1b chromo inh: 9%; BAZ2B block: -13%; G9a block: inconclusive; JMJD2A Tudor inh: -23%

Results for CCOC(=O)c1c(/N=C/C2C(=O)NC(=O)NC2=O)sc2c1CCC2 ?
HP1b chromo inh: 34%; Sfp inh: 35µM*; BAZ2B block: -5%; G9a block: inconclusive; JMJD2A Tudor inh: -3%

How did CC1CCN(CC(=O)c2ccc3c(c2)OCCO3)CC1 do in these assays?
HP1b chromo inh: inconclusive; Sfp inh: inconclusive; G9a block: 4.5µM*; JMJD2A Tudor inh: 5µM*

What do the screens show for `CN(C)S(=O)(=O)N(CC(=O)Nc1ccccc1)c1ccccc1`?
HP1b chromo inh: 15%; Sfp inh: 32%; BAZ2B block: 5%; G9a block: -5%[59 µM]; JMJD2A Tudor inh: -13%

What do the screens show for `COC(=O)C1=Nc2ccccc2/C1=C\c1c(O)n(-c2ccc(Br)cc2)c(=O)[nH]c1=O`?
HP1b chromo inh: -11%; Sfp inh: 45µM*; BAZ2B block: 56µM*; G9a block: 16µM*; JMJD2A Tudor inh: inconclusive

Results for O=C(C[n+]1ccccc1)c1ccc(Cl)cc1 ?
HP1b chromo inh: 10%; Sfp inh: 5%; BAZ2B block: -1%; G9a block: 2µM*; JMJD2A Tudor inh: inconclusive

How did Cc1c(C=C2C(=O)N(C)C(=O)N(C)C2=O)c(=O)n(-c2ccccc2)n1C do in these assays?
HP1b chromo inh: 39%; Sfp inh: 22%; BAZ2B block: 5%; G9a block: -5%[59 µM]; JMJD2A Tudor inh: -2%

How did CN1[C@@H]2CC[C@H]1CC(OC(c1ccc(F)cc1)c1ccc(F)cc1)C2 (stereo partly drawn) do in these assays?
Sfp inh: 1%
